Screening results from PubChem.
p53null 39C tox – kills p53 null cells at the nonpermissive temperature; 55,000 tested, 0.97% active; AID 904; H1299 p53-null (neo) cells, 39C, ATPlite viability, 24 h; Potency, µM (doses to about 46.1 µM), inactives show at the highest dose activity, negative = cell killing, usual class: cytotoxic;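 note: 0% = DMSO only and -100% = full killing by 100 µM tamoxifen; nearly all actives have a fitted effect of over 50% in size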
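Cells seeded at 600/well, 37C overnight. Compound added (up to 46 uM), plates shifted to 39C for 24 hr. ATPlite added, luminescence read after 20 min at room temperature.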
NTMT1 inh – inhibitors of human N-terminal methyltransferase NTMT1; NTMT1 MTase-Glo SAH luminescence, purified enzyme; Potency, µM (doses to about 114 µM), without a hit: top-dose activity change, negative = inhibition, hits mostly inhibitors; 59,000 tested, 2.5% active; AID 1645870;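 note: plate controls were DMSO vehicle for no effect and no enzyme for full effect; nearly all actives have a fitted effect of over 65% in size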
Target sequence (Q9BV86 whole entry, looked up): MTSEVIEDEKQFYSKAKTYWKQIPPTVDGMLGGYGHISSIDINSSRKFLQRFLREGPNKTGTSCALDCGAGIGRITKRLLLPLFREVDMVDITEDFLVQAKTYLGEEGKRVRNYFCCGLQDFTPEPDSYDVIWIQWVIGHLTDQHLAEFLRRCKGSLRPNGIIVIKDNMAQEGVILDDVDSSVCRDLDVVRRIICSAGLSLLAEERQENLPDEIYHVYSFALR
FH mod – Identification of activators of human fumarate hydratase by quantitative high-throughput screening. Fumarate hydratase, mitochondrial (Homo sapiens), P07954. FH coupled MDH/diaphorase resazurin fluorescence, 15 min. Potency, µM (series often up to 79.9 µM), inactives show top-dose activity change, negative = inhibition, hits mostly inhibitors. 54,000 tested, 0.22% active; note: the screen sought activators but most active calls are inhibition curves; nearly all actives have a fitted effect of over 45% in size
Target sequence (P07954 whole entry, looked up): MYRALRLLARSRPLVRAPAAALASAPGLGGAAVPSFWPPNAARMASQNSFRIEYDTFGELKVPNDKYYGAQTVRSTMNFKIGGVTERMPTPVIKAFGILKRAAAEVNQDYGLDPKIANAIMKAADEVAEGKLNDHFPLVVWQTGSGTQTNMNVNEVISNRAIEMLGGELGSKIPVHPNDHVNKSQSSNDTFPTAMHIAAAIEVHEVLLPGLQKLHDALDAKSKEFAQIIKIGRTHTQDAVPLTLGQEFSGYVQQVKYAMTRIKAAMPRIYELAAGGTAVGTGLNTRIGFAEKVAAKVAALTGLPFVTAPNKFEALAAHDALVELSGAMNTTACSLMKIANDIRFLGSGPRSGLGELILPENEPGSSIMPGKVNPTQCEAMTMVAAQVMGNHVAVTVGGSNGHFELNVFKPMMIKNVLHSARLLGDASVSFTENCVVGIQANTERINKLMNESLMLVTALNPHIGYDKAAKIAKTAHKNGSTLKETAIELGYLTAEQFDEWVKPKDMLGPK
p53null 32C tox – p53 null cell cytotoxicity, permissive temperature; 55,000 tested, 0.62% active; Potency, µM (highest dose often 46.1 µM), without a hit: at the top dose activity change, negative = cytotoxicity, usual class: cytotoxic; H1299-neo p53 null cells, ATP luminescence, 24 h, 32C;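 note: 0% = DMSO only and -100% = full killing by 100 µM tamoxifen; nearly all actives have a fitted effect of over 55% in size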
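AC50 values derive from Hill modelling of qHTS concentration-response data (up to 46 uM) in H1299-neo cells. Cells were treated 24 h at 32C following overnight attachment at 37C; viability was read as cellular ATP.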
SKOV3 invasion – inhibitors of ovarian cancer cell adhesion and invasion in omental model. SKOV3ip1-GFP adhesion/invasion on 3D omental model, fluorescence. Potency, µM (titrated, usually from 45.8 µM), inactives show top-dose activity change, negative = inhibition, hits mostly inhibitors. 46,000 tested, 0.1% active. AID 1963576;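 note: plate controls were DMSO wells for no effect and tomatine positive control wells for full effect; nearly all actives have a fitted effect of over 65% in size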
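qHTS, 4-pt dose (0.36-46 umol/L); SKOV3ip1-GFP, 1,200 cells/well, no FBS; primary omental fibroblast/mesothelial co-culture 48 h pre-grown; 2 h RT + 16 h 37 C; PBS wash, 4% PFA; GFP count 488/509 nm.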
Active calls of the source: *; i = inactive; ? = inconclusive; . = no result given; ! = not active in a repeat; [ ] = remark or other dose. This excerpt belongs to a sample that is enriched for hits. Calls come from the whole dose curve; as a rule, active = well fitted curve in the direction sought with a large enough effect; inconclusive = small, poorly fitted or top-dose-only effect, or another doubt; inactive = no such curve, though single readings can be large; an effect the other way counts as inactive or inconclusive. Unless noted, % is set by controls: 0 for no effect and ±100 for the full control effect; potency is the fitted concentration of half-maximal effect.

SMILES | p53null 39C tox | NTMT1 inh | FH mod | p53null 32C tox | SKOV3 invasion
CCOc1ccc(CCNC(=O)CN(C)C)cc1OCC | . | 4% | . | . | .
CC1CCN(c2ccc(-c3cccc(NS(=O)(=O)c4ccc(Cl)s4)c3)nn2)CC1 | 10µM* | . | . | 6.3µM* | 6%
CCc1nc2ccccc2n1CCCCOc1ccc(Cl)cc1 | ? | -1% | ? | 23% | -2%
Nc1ncnc2n[nH]c(Nc3ccc(F)cc3)c12 | . | 50µM*! | 7% | . | .
CCC(=O)OCC(=O)C1(OC(=O)CC)C(C)CC2C3CCC4=CC(=O)C=CC4(C)C3(F)C(O)CC21C (centres undefined) | . | 6% | . | . | .
CCN(C(=O)c1cc(S(=O)(=O)N2CCc3ccccc32)cn1C)c1cccc(C)c1 | 70% | 89µM* | -32% | 46% | 10%
Cc1ccc(NC(=O)CN2C(=O)N/C(=C\c3cccn3-c3ccc(C(=O)NS(C)(=O)=O)cc3)C2=O)cc1 | . | 79µM* | . | . | .
COC(=O)CC1OC(C)C2=C(O)c3c(O)cccc3C(=O)C23OC13 (centres undefined) | . | -8%[29.8 µM] | ? | . | .
CSc1cccc(NC(=O)c2ccc3c(c2)CCCN3S(C)(=O)=O)c1 | ? | -4% | -29% | 13µM* | -3%
CCOC(=O)N1CCC(NC(=O)c2cnn(-c3cccc(Cl)c3C)c2C2CCN(C(=O)OC(C)(C)C)CC2)CC1 | 12% | 6% | -15% | 12% | -18%
Cc1cccc(NC(=O)c2c(NC(=O)C(F)(F)F)sc3c2CCCCC3)c1 | ? | 10µM* | ? | -8% | ?
CN1CCN(c2nn3c(=O)c4ccccc4nc3s2)CC1 | . | -19% | . | . | .
CC(C)(C)OC(=O)c1ncn2c1C(C)(C)Nc1ccccc1-2 | . | 4%[57.5 µM] | 2% | . | .
Cc1cccn2c(=O)cc(CSc3nnc(NC(=O)COc4ccccc4)s3)nc12 | 5% | 40µM* | -29% | -5% | i
C[C@@H]1N[C@H]2N(C1=O)c1ccccc1[C@@]2(O)C[C@@H]1C(=O)N[C@@H](C)c2nc3ccccc3c(=O)n21 | . | 1%[29.8 µM] | 8%[53.3 µM] | . | .
C[C@](N)(Cc1ccc(O)cc1)C(=O)O | . | 10%[6.45 µM] | -6%[53.3 µM] | . | .
Cc1cc(C)cc(C(=O)Nc2ccc(-c3cn4cccnc4n3)cc2)c1 | -8% | ? | 2% | -2% | ?
C[C@H](NC(=O)CCc1nc2ccccc2c(=O)[nH]1)c1ccccc1 | . | 6% | 9% | . | .
CN(C)CCOc1ccc(-c2nc(-c3ccc4c(c3)CC/C4=N\O)c(-c3ccncc3)[nH]2)cc1 | . | 28µM* | . | . | .
Cc1ccc(CNC(=O)c2ccc3c(c2)c(C)c(C)n3Cc2ccccc2)o1 | ? | 22µM* | -27% | 10% | -21%
COc1ccc(NC(=O)N2CCN3CCCCC3C2)cc1OC (centres undefined) | 22% | -6% | -16% | 4% | 0%
Cc1ccc(Cl)cc1N1CCN(C(=O)C2CCN(Cc3nc(-c4cccc(Cl)c4)oc3C)CC2)CC1 | 25µM* | 0% | -23% | 0% | -6%
CCS(=O)(=O)c1cccc(-c2cc(C(=O)NC3CCN(C)CC3)c(C)c3[nH]c4ncc(C)cc4c23)c1 | . | 28µM*! | -20% | . | ?
CC1CCN(c2ccc(-c3cccc(NS(=O)(=O)c4cccs4)c3)nn2)CC1 | 10µM* | . | . | 7.9µM* | i
Cc1cccn2c(=O)cc(COc3cccc(NC(=O)c4ccccc4F)c3)nc12 | 7.9µM* | ? | -14% | -12% | ?
SMILES | p53null 39C tox | NTMT1 inh | FH mod | p53null 32C tox | SKOV3 invasion
CCc1ccccc1C(=O)N1CCc2cc(-c3nc(NC(=O)Cc4ccc5c(c4)OCO5)sc3C)ccc21 | . | 26% | . | . | .
COc1ccc(F)cc1S(=O)(=O)Nc1cccc(-c2ccc(N3CCC(C)CC3)nn2)c1 | ? | . | . | ? | -9%
CC(C)(C)OC(=O)N1CCN(c2ccc(NCc3nnc(-c4ccc(C#N)cc4)o3)cc2)CC1 | . | 15% | . | . | .
COc1ccc2c(Sc3ccc(C)cc3)c(C(=O)NCCc3ccccc3)[nH]c2c1 | 17% | 4% | 11% | -14% | ?
CC(=O)c1cccc(NC(=O)c2nc3ccccc3n(C)c2=O)c1 | 2.5µM* | 25µM* | -2% | 2.8µM* | -8%
Nc1nc(-n2cc(C(=O)O)c(=O)c3cc(F)c(N4CC(O)C4)c(Cl)c32)c(F)cc1F | . | 1%[29.8 µM] | 7%[53.3 µM] | . | .
O=C(O)c1cccc(-n2cccc2/C=C2/C(=O)N(Cc3ccc(F)cc3)C(=O)N2Cc2ccc(F)cc2)c1 | . | 79µM* | . | . | .
CC1=C(CCC(C)O[C@@H]2O[C@H](CO)[C@@H](O)[C@H](O)[C@H]2O)C(C)(C)CCC1=O (some centres undefined) | . | 9%[29.8 µM] | -2%[53.3 µM] | . | .
CCCCNC(=O)CN1CCN(c2ccc(NC(=O)c3ccc(OC)cc3)cc2C(=O)O)CC1 | 1% | ? | 8% | 3% | -4%
CN(C)S(=O)(=O)c1ccc(C(=O)NC2CC(=O)N(c3ccc4c(c3)OCCO4)C2)cc1 (centres undefined) | -6% | 89µM* | 0% | 7% | -14%
Cc1ccc(S(=O)(=O)Nc2cccc(-c3ccc(N4CCCC4)nn3)c2)c(C)c1 | 31% | . | . | 18% | -1%
Nc1cc(-c2nc3ncccc3o2)ccc1Cl | 8% | . | . | -28% | .
Cc1ccc(CNC(=O)Cn2nc(C)n3cccc3c2=O)cc1 | -4% | 5% | -2% | -8% | -22%
COC(=O)Nc1nc2ccc(C(=O)c3cccs3)cc2[nH]1 | . | 28µM*! | -15%[53.3 µM] | . | 24%
O=C1SC(Nc2ccc(Cl)cc2)C(=O)N1Cc1ccccc1 (centres undefined) | -15% | -7% | 3% | 18% | 9%
COC(=O)C1=COC(O[C@@H]2O[C@H](CO)[C@@H](O)[C@H](O)[C@H]2O)/C(=C\COC(=O)c2ccc(OC3OC(CO)C(O)C(O)C3O)c(OC)c2)C1CC(=O)OCCc1ccc(O)cc1 (some centres undefined) | . | 8%[12.6 µM] | 6%[20.6 µM] | . | .
CC(=O)N[C@@H](CC(=O)O)C(=O)N[C@@H](CCC(=O)O)C(=O)N[C@H](C(=O)N[C@@H](CC(=O)O)C(=O)Nc1ccc2c(C)cc(=O)oc2c1)C(C)C | . | 7%[57.5 µM] | 20µM* | . | .
CS(=O)(=O)Nc1ccc(-c2nc3ccccc3s2)cc1 | 1.6µM* | -12% | -9% | 4µM* | 2%
C=C(C)Cn1c(SCC(=O)c2cccs2)nc2sc3c(c2c1=O)CCCC3 | . | -4%[57.5 µM] | -5% | . | .
Clc1cccc(C2=NC(c3cccs3)=Nc3ccc(Br)cc3N2)c1 | 3% | 89µM* | ? | 11% | -2%
Cc1c(NS(C)(=O)=O)cccc1-c1nc2ccccc2s1 | ? | 6% | 3% | ? | -8%
CN(C)CCCNc1c2ccccc2nc2c1[nH]c1ccccc12 | . | 35µM* | 8% | . | .
O=C(Nc1cccc(Cl)c1)c1c(NC(=O)C(F)(F)F)sc2c1CCCC2 | ? | 8.9µM* | ? | ? | ?
